Screening data (PubChem BioAssay)
Rows were chosen to be rich in hits. Some 3.9% of all compounds tested hit in one or more screens of this group.
Autofluor counter: flagged as autofluorescent in microsphere protease counterscreen. compound autofluorescence counterscreen, microsphere flow cytometry; stronger effect = higher value. fluorescence intensity (test concentration not listed). actives 3.1% (n = 360,000). AID 624483; in the data active means fluorescence intensity above about 16000; inconclusive means no clear call, values can overlap the other calls
VHR inh abs: blocks human VHR1 dual specificity phosphatase. AID 1654. P51452. actives 0.52% (n = 290,000). recombinant VHR phosphatase, pNPP absorbance. inhibition, % at 13.3 µM; in the data active means inhibition above about 50%
Target sequence (P51452 whole entry, looked up): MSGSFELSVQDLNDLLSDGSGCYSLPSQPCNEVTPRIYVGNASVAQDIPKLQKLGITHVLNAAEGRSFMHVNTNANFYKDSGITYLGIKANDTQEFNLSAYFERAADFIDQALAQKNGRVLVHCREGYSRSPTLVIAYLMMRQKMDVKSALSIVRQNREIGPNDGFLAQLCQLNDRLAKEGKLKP
SARS 3CLpro inh: SARS-CoV 3CLpro protease inhibition; P0C6X7; recombinant SARS-CoV 3CLpro, quenched FRET peptide cleavage; inhibition, % at 6 µM; actives 0.14% (n = 290,000); in the data active means inhibition above about 12%
BoNT-F LC inh: inhibitors of Botulinum neurotoxin F light chain protease | Multiplex microsphere protease cleavage assay, flow cytometry | inhibition, % at 10 µM | actives 0.22% (n = 360,000) | AID 588497; in the data active means inhibition above about 35%, passing the limit was not always enough; inconclusive means no clear call, values can overlap the other calls; further: plate controls were buffer without enzyme for full effect and enzyme alone for no effect
BoNT A protease: BoNT A light chain protease inhibition | multiplex microsphere protease substrate cleavage, flow cytometry | inhibition, % at 10 µM | actives 0.17% (n = 360,000) | AID 588499; further: plate controls were buffer without enzyme for full effect and enzyme alone for no effect
Anthrax LF inh2: anthrax lethal factor protease inhibition | multiplex microsphere protease cleavage assay, LF | actives 0.12% (n = 360,000) | P15917 | inhibition, % at 10 µM; further: plate controls were buffer without enzyme for full effect and enzyme alone for no effect
* hit, by the source's call; u = inconclusive; x = no result shown. Unless noted, no stated cut-off is given here; in the data, active means inhibition above about 30%; inconclusive means no clear call, values can overlap the other calls; inactive means below that.

SMILES	Autofluor counter	VHR inh abs	SARS 3CLpro inh	BoNT-F LC inh	BoNT A protease	Anthrax LF inh2
COc1ccc(Cn2c(N)c(S(=O)(=O)c3cccs3)c3nc4ccccc4nc32)cc1	5945	13	0	0	0	-1
Cc1cccn2c(=O)c(/C=N/O)c(N3CCCC3)nc12	16881*	27	2	-3	u	-1
COC(=O)CSc1nnc(-c2ccc(S(=O)(=O)N3CCCCC3)cc2)o1	9120	16	-2	-4	0	6
COc1ccc(NS(=O)(=O)c2cc(-c3nnnn3C)ccc2OC)cc1	18825*	34	-3	10	6	-14
Nc1nnc(CC(=O)N/N=C/c2ccc(-c3ccc(F)cc3)o2)s1	4152	0	0	38*	4	u
O=C(CS(=O)c1ccc(C(F)(F)F)cc1[N+](=O)[O-])Oc1ccc(Cl)cc1 (configuration not stated)	22500*	51*	4	0	-1	-7
CS(=O)(=O)NCCSCc1c(Cl)cccc1Cl	17037*	10	1	-2	-2	0
Cc1ccc(C(=O)NCCN2CCC(n3c(=O)[nH]c4ccccc43)CC2)cc1C	5964	x	x	-8	0	-1
Cc1cc(C)c2c(N)c(C(=O)c3ccc(Cl)cc3)sc2n1	2536	14	4	3	0	0
Cc1ccc(OCCNC(=O)CCc2ccccc2)cc1C	6115	x	x	-5	0	-14
Cc1ccc(C(=O)N2CCN(c3ccc(N4CCOCC4)nn3)CC2)cc1	4117	x	x	8	4	-3
CC1C(=O)Nc2ccc(S(=O)(=O)N3CCCCCC3)cc21 (configuration not stated)	3627	x	x	-3	0	2
Cc1ccc2cc(CN(c3cccc(C)c3C)S(=O)(=O)c3ccccc3)c(=O)[nH]c2c1	4295	25	10	2	0	-3
O=C(Nc1nc2ccc(S(=O)(=O)N3CCCC3)cc2s1)c1cccs1	4666	12	1	15	1	-2
O=C(NC(=S)NCCN1CCOCC1)c1cccc(Cl)c1	22268*	20	-4	-2	-1	1
CCCCOC(=O)n1c(SCC(=O)N(C)C)nc2ccccc21	20862*	17	5	6	6	3
CCc1ccc([C@@H]2C[C@H]3[C@@H](CN2S(=O)(=O)c2ccc(C)cc2)C(=O)C[C@@H](c2ccc(C)cc2)N3S(=O)(=O)c2ccc(C)cc2)cc1	2931	x	x	0	0	4
Cc1cc(OCC(=O)NC2CC(C)(C)NC(C)(C)C2)c2c(C)cc(=O)oc2c1	4012	56*	-3	-2	0	-1
CCNc1nc(NC(C)(C)C)nc(N(CC)n2cnnc2)n1	6882	10	-1	2	1	-1
Cc1cc(C)c(NC(=O)CNC(=O)COC(=O)C2=COCCO2)c(C)c1	u	x	x	u	3	4
COC(=O)c1ccc(OCC2c3cc(OC)c(OC)cc3CCN2C(=O)c2ccco2)cc1 (configuration not stated)	19776*	-4	2	4	3	-8
COc1cccc(CNc2ccc(Br)cn2)c1O	24305*	33	0	-6	u	-1
CCOC(=O)c1sc2nc(CC(=O)OC)nc(NCCN3CCOCC3)c2c1C	3541	-6	3	-6	0	0
CS(=O)(=O)N1CCN(C(=O)c2ccccc2F)CC1	4014	0	2	21	1	7
O=C(Cn1cnc([N+](=O)[O-])c1)Nc1ccc(Cl)cc1Cl	2821	x	x	4	0	3
Cc1cc(C(=O)Nc2nnc(C3CCCCC3)s2)cs1	23418*	16	-4	-4	u	-4
COc1ccc2c(c1)CCc1c(C(=O)NCCCn3ccnc3)noc1-2	22596*	21	-7	0	1	-2
COc1ccc(CCNC(=O)c2cc(-c3cc(C)c(C)cc3O)n[nH]2)cc1OC	22479*	14	1	0	0	-2
Cc1cc(Cl)c(S(=O)(=O)Nc2ccc3c(c2)OCO3)cc1OCC(N)=O	3526	7	-1	2	1	-4
